Compounds with a hit are over-represented: about 3.5% of the library has one in this group of screens.
TEAD-YAP inh = TEAD-YAP interaction inhibition | inhibition, % at 9.12 µM | HEK-TIYL cells, TEAD-Gal4/YAP UAS-luciferase luminescence | actives 1.4% (n = 640,000); in the data active means inhibition above about 32%
MITF primary = blocks human microphthalmia-associated transcription factor; AlphaScreen MITF homodimerization, bead proximity signal; O75030; AID 1259374; inhibition, % at 2.6 µM; actives 0.91% (n = 650,000); in the data active means inhibition above about 50%
Target sequence (O75030 whole entry, looked up): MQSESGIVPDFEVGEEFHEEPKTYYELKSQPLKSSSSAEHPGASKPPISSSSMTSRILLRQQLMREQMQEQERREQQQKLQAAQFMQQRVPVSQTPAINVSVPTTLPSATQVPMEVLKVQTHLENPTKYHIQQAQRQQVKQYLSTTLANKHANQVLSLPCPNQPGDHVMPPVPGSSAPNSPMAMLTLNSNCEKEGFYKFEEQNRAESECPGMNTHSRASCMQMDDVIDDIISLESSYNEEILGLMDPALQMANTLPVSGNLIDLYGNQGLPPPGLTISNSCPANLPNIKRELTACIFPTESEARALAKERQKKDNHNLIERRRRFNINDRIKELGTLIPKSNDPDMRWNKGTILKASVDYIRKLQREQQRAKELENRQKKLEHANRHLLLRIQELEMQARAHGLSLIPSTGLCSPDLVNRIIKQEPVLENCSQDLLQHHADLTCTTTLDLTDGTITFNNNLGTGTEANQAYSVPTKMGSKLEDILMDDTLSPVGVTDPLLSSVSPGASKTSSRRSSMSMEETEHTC
GPR151 ag = activators of human GPR151 | Q8TDV0 | PathHunter beta-arrestin GPR151 cells, luminescence | actives 1% (n = 650,000) | activation, % at 11.2 µM; in the data active means activation above about 4.9%
FBW7 activator = activators of human E3 ligase FBW7; normalized activity (activation), % at 26.1 µM; actives 0.13% (n = 650,000); AlphaScreen FBW7–phospho-cyclin E peptide binding, activator screen; Q969H0; in the data active means normalized activity above about 1.9%;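 further: purified mutant Fbw7 with reduced substrate affinity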
GPR151 conf act = human GPR151 activation, confirmation screen; shares compounds with GPR151 ag; 6,700 tested, under 10 active; GPR151 PathHunter beta-arrestin cells, luminescence, 90 min; % of EA-reagent control over plate median; AID 1508609; activation, % at 11.2 µM;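 active means mean percent activation across replicates above the confirmation screen cutoff of 4.91%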
GPR119 ag = GPR119 activation, counter-screen for GPR151 activators; shares compounds with GPR151 ag; GPR119 PathHunter beta-arrestin cells, luminescence, 90 min; 0 = compound-well median, 100 = enzyme-acceptor control; activation, % at 11.2 µM; actives 0.3% (n = 6,700); AID 1508611;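 active means mean percent activation in the counterscreen above 29.09%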;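 further: counterscreen on off-target GPR119 to flag nonselective hits from the GPR151 activator screen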
Numbers stand for hits; ! = not active in a repeat.

Screening O=C(c1ccco1)N1CCC(Cn2c(COc3ccccc3)nc3ccccc32)CC1 returned TEAD-YAP inh inactive, MITF primary inactive, GPR151 ag 7.5, FBW7 activator inactive, GPR151 conf act inactive and GPR119 ag inactive.
`CC(c1ccccc1)n1c(O)c2ccc(C(=O)N=NC(=O)c3ccncc3)cc2c1O` (configuration not stated) gave TEAD-YAP inh inactive, MITF primary inactive, GPR151 ag inactive and FBW7 activator inactive.
For CCCCCCCCCCCCCCCC(=O)C(F)(F)F the results were MITF primary inactive, GPR151 ag 5.0!, FBW7 activator inactive, GPR151 conf act inactive and GPR119 ag inactive.
CC(C)(C)n1nc2c(c1NC(=O)c1cccc3ccccc13)CS(=O)C2 (configuration not stated) was read as TEAD-YAP inh inactive, MITF primary inactive, GPR151 ag inactive and FBW7 activator inactive.
`Cc1ccc(-c2nc(C(N)=O)c3[nH]c(=O)n(-c4ccc(F)cc4)c3n2)o1` gave TEAD-YAP inh inactive, MITF primary inactive, GPR151 ag inactive and FBW7 activator inactive.
CNC(=O)Cn1c(=O)n(-c2ccc(F)cc2)c(=O)c2oc3ccccc3c21 was read as TEAD-YAP inh inactive, MITF primary inactive, GPR151 ag inactive and FBW7 activator inactive.
`COc1ccc(C(=O)NC(=S)N2CCOCC2)cc1Br` gave TEAD-YAP inh inactive, MITF primary inactive, GPR151 ag inactive and FBW7 activator inactive.
`Cn1cc(S(=O)(=O)NCCC(c2ccccc2)c2ccccc2)c(=O)n(C)c1=O` gave TEAD-YAP inh inactive, MITF primary inactive, GPR151 ag 4.9, FBW7 activator inactive, GPR151 conf act inactive and GPR119 ag inactive.
O=C(CSc1ccncc1)N1CCOc2ccc(CN3CCc4ccccc4C3)cc2C1 was read as TEAD-YAP inh inactive, MITF primary inactive, GPR151 ag inactive and FBW7 activator inactive.
`CCOC(=O)C/C(C)=N/NC(=O)C1CC1c1ccccc1` (configuration not stated) gave TEAD-YAP inh inactive, MITF primary inactive, GPR151 ag inactive and FBW7 activator inactive.
For O=C(NCCN1CCOCC1)c1cnc(N2CCCC2)nc1 the results were TEAD-YAP inh inactive, MITF primary inactive, GPR151 ag inactive and FBW7 activator inactive.
Screening CCCCN1CCC(Nc2ccccc2)(C(N)=O)CC1 returned TEAD-YAP inh inactive, MITF primary inactive, GPR151 ag inactive and FBW7 activator inactive.
For Cc1ccc(-n2c3c(cc(C(=O)Nc4ccc5c(c4)OCCO5)c2=O)C(=O)CCC3)cc1 the results were TEAD-YAP inh inactive, MITF primary inactive, GPR151 ag 5.0, FBW7 activator inactive, GPR151 conf act inactive and GPR119 ag inactive.
For CC(=O)Nc1cccc(-c2cc(=O)c3ccccc3o2)c1O the results were TEAD-YAP inh inactive, MITF primary inactive, GPR151 ag inactive and FBW7 activator inactive.
For CC[C@H](C)[C@@H]1NC(=O)[C@H]2CN(C(=O)c3cc(Cl)cc(Cl)c3)CCN2C1=O the results were TEAD-YAP inh inactive, MITF primary inactive, GPR151 ag inactive and FBW7 activator inactive.
Screening Cc1ncc(CN2CCC3(CC2)NC(=O)c2ccccc2O3)n1C returned TEAD-YAP inh inactive, MITF primary inactive, GPR151 ag 4.9, FBW7 activator inactive, GPR151 conf act inactive and GPR119 ag inactive.
NC(=O)C1CCN(C(=O)C(=O)c2cn(CC(=O)N3CCCCCC3)c3ccccc23)CC1 was read as TEAD-YAP inh inactive, MITF primary inactive, GPR151 ag 6.2, FBW7 activator inactive, GPR151 conf act inactive and GPR119 ag inactive.
Screening O=C(Nc1ccccc1)c1ccccc1OCC(O)Cn1c2ccccc2c2ccccc21 (configuration not stated) returned TEAD-YAP inh inactive, MITF primary inactive, GPR151 ag 13, FBW7 activator inactive, GPR151 conf act inactive and GPR119 ag inactive.
O=C(O)c1cccc([N+](=O)[O-])c1C(=O)Nc1cccc(Cl)c1Cl was read as TEAD-YAP inh inactive, MITF primary inactive, GPR151 ag 7.6, FBW7 activator inactive, GPR151 conf act inactive and GPR119 ag inactive.
`Cc1nn(-c2ccccc2)c2sc(C(=O)Nc3ccc(Cl)cc3)cc12` gave TEAD-YAP inh inactive, MITF primary inactive, GPR151 ag inactive and FBW7 activator inactive.
`Nc1cc(S(=O)(=O)N2CCCCC2)ccc1OCC(F)(F)F` gave TEAD-YAP inh inactive, MITF primary inactive, GPR151 ag inactive and FBW7 activator inactive.
Cc1cccc(-c2nc(CCNC(=O)Cc3ccccc3)cs2)c1 was read as TEAD-YAP inh inactive, MITF primary inactive, GPR151 ag 5.8, FBW7 activator inactive, GPR151 conf act inactive and GPR119 ag inactive.
For CNc1nc(N2CCCCC2)nc(N)c1[N+](=O)[O-] the results were TEAD-YAP inh inactive, MITF primary inactive, GPR151 ag inactive and FBW7 activator inactive.
`O=C(CN1C(=O)c2ccccc2S1(=O)=O)NCc1ccco1` gave TEAD-YAP inh inactive, MITF primary inactive, GPR151 ag 9.0, FBW7 activator inactive, GPR151 conf act inactive and GPR119 ag inactive.
Screening Cc1ccc(S(=O)(=O)N2CCC(c3nc(-c4ccccc4C)no3)CC2)cc1 returned TEAD-YAP inh inactive, MITF primary inactive, GPR151 ag 6.2, FBW7 activator inactive, GPR151 conf act inactive and GPR119 ag inactive.
O=C(O)CSc1nc2ccccc2n1CCOc1ccccc1 was read as TEAD-YAP inh inactive, MITF primary inactive, GPR151 ag 6.4, FBW7 activator inactive, GPR151 conf act inactive and GPR119 ag inactive.
NNC(=O)CNC(=O)Cc1ccccc1 was read as TEAD-YAP inh inactive, MITF primary inactive, GPR151 ag inactive and FBW7 activator inactive.
Screening O=C(Cn1c2c(c3ccccc31)CCC2)NCCCn1ccnc1 returned TEAD-YAP inh inactive, MITF primary inactive, GPR151 ag inactive and FBW7 activator inactive.
For COC(=O)c1c(N)sc(C(=O)Nc2ccccc2OC)c1C the results were TEAD-YAP inh inactive, MITF primary inactive, GPR151 ag inactive and FBW7 activator inactive.
CC(NC(=O)Cn1c(=O)[nH]c2ccsc2c1=O)c1ccccc1 (configuration not stated) was read as TEAD-YAP inh inactive, MITF primary inactive, GPR151 ag inactive and FBW7 activator inactive.
